# Results published in paper PMC4336329 (PLoS ONE, 2015).
# About 14,000 (4.5%) of roughly 310,000 compounds showed an effect of 50% or more. Effects have a minus sign here. The full list was thinned out, with strong results kept by preference.
# Molecular target: human ether-à-go-go-related gene (hERG) potassium channel (human, UniProt Q12809)
# Assay: primary screen, population patch clamp on CHO cells stably expressing hERG; higher = less effect of the substance
# 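Further: peak tail current of the secondary pulse compared with the same well before compound.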
# human ether-à-go-go-related gene (hERG) potassium channel, sequence (Q12809 whole entry, looked up): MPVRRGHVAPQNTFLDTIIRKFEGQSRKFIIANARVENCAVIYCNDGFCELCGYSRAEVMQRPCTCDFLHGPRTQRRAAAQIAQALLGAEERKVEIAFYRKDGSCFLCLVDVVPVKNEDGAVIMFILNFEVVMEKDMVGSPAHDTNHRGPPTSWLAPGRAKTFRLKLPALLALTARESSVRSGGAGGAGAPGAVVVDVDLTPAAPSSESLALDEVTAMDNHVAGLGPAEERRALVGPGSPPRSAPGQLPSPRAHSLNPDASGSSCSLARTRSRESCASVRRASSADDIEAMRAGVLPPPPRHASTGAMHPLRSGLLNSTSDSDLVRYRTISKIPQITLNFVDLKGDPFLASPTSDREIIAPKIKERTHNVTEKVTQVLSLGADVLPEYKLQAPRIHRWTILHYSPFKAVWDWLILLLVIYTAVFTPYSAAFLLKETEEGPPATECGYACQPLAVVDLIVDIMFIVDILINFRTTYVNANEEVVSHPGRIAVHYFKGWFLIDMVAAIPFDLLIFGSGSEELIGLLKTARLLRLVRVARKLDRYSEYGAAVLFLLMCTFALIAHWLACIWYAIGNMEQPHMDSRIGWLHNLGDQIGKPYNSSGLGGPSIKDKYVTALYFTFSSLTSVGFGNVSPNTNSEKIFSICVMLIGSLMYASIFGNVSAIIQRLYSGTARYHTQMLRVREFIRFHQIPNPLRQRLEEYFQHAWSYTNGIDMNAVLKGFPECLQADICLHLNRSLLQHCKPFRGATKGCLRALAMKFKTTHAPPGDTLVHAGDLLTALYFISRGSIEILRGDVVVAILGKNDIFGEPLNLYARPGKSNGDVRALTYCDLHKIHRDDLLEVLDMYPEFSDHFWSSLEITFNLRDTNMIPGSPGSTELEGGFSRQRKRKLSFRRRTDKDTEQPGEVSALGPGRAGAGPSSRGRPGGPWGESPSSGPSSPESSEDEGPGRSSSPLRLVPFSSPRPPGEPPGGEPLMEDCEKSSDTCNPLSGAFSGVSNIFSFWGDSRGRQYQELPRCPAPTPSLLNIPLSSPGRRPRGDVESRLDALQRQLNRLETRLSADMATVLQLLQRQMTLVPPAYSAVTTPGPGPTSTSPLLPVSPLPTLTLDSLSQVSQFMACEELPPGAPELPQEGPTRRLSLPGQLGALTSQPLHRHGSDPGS
row,Compound,"hERG current change (%, negative = inhibition) at 10uM"
1,CSCCC(NC(=O)c1ccc(Cl)cc1Cl)C(=O)OCC(N)=O (stereo not shown),-5.4%
2,COc1ccc(C/C(O)=C(\C#N)c2nc3ccccc3s2)cc1,11.6%
3,CC(C)O.CCCC1(CCC)NC(=O)N(CC(=O)N2CCN(C(=O)c3ccco3)CC2)C1=O,5%
4,O=C(c1cccc(C(=O)N2CCN(c3ccc(F)cc3)CC2)c1)N1CCN(c2ccc(F)cc2)CC1,-72.5%
5,COc1ccc(NS(=O)(=O)c2ccc(C)c(C(=O)N(C)CC(=O)Nc3cccc(OC)c3)c2)cc1,-9.42%
6,CCOc1ccc(S(=O)(=O)N2CCC(C(=O)NCCN3CCOCC3)CC2)cc1C,1.77%
7,COC(=O)CCCC(=O)NC1CCCN(C2Cc3ccccc3C2)C1 (stereo not shown),-10.6%
8,O=C(c1ccco1)N1CCN(c2ccc(F)cc2)CC1,-0.235%
9,CN(CC(=O)Nc1ccc(Cl)cc1F)C1CCS(=O)(=O)C1 (stereo not shown),-20.6%
10,C/C(=N\NC(=O)c1cc(O)cc(O)c1)c1ccc(NC(=O)Cc2ccccc2)cc1,14.2%
11,COCCNC(=S)N1CCc2cc(OC)c(OC)cc2C1COc1ccc(C(C)C)cc1 (stereo not shown),16.7%
12,CCn1c(SCC(=O)Nc2ccc(C)cc2)nc2nc3c(cc2c1=O)COC(C)(C)C3,-81.8%
13,Cl.O=C(NCCN1CCN(c2ccccc2)CC1)c1ccccc1F,-11%
14,CCn1cc(C(=O)N2CC(C)CC(C)C2)c(=O)c2cc(S(=O)(=O)N(C)C)ccc21 (stereo not shown),-8.98%
15,C=C1C(=O)[C@@]23[C@H](O)C[C@@H]4C(C)(C)CC[C@H](O)[C@]4(C)[C@@H]2C[C@H](O)[C@@H]1[C@H]3O,-0.141%
16,O=C(NCC(O)c1ccc([N+](=O)[O-])cc1)C(c1ccccc1)c1ccccc1 (stereo not shown),-46.2%
17,OC(CN1CCN(c2ncc(C(F)(F)F)cc2Cl)CC1)c1ccccc1 (stereo not shown),-58%
18,COc1cc(NC(=O)C/C(C)=N/NC(=O)c2cccs2)c(OC)cc1Cl,-14.4%
19,CC(=O)c1cc(CN2C(=O)CCC2=O)cs1,5.27%
20,O=C(Nc1ccc2c(c1)CCC2)C1CCN(c2ncccn2)CC1,20.6%
21,CCc1ccc(C(=O)COC(=O)CNC(=O)c2ccco2)cc1,-18.2%
22,CC(C)C(C(=O)Nc1ccc(S(=O)(=O)N2CCOCC2)cc1)N1C(=O)c2ccccc2C1=O (stereo not shown),-16.2%

row,Compound,"hERG current change (%, negative = inhibition) at 10uM"
1,CCN1CCCC1CNC(=O)c1cc2cc(OC)c(OC)cc2[nH]1 (stereo not shown),16.6%
2,CCOC(=O)c1ccc(-c2ccc(CO)o2)cc1,-6.44%
3,CC(=O)N1CCc2cc(Br)cc(S(=O)(=O)N3CCN(c4ccccn4)CC3)c21,10.7%
4,CC1CCN(CCCNC(=O)c2nn(C)c3c2CS(=O)(=O)c2ccccc2-3)CC1,-23.6%
5,O=C(CSCc1ccccc1Br)N/N=C/c1ccc(OCC(=O)N2CCCCC2)cc1,-15.9%
6,COc1cc2ncnc(NCc3ccc(C)o3)c2cc1OC,-11.5%
7,O=C(NCc1cccs1)C1CCC(CNS(=O)(=O)c2ccccc2)CC1 (stereo not shown),-2.7%
8,CCOC(=O)C1=CCN(Cc2ccccc2)CC1.Cl,12.8%
9,O=C(COC(=O)C1CCCCC1)Nc1ccc(N2CCCCC2)cc1,2.16%
10,CN(c1ccccc1)c1nc(-n2ccnc2)nc(-n2ccnc2)n1,-67.7%
11,O=C(Nc1ccccc1N1CCCC1)c1cccnc1Cl,4.72%
12,CCOc1[nH]n(-c2ccccc2)c(=O)c1C=NCc1ccncc1,-50%
13,CCOC(=O)c1c(NC(=O)c2cccs2)sc2c1CCCC2,15.6%
14,NNc1nc(-c2ccccc2)c2cc(Cl)ccc2n1,-11.3%
15,O=C(Nc1cccc([N+](=O)[O-])c1)N1CCN(c2ccccc2)CC1,-38.7%
16,CCOc1cc(C(=O)Nc2ccc3c4c(cccc24)C(=O)N3CC)cc(OCC)c1OCC,-5.15%
17,O=c1[nH]cnc2cc(-c3ccc(Br)cc3)sc12,12.3%
18,Cc1cc(C(=O)Nc2ccc(S(=O)(=O)N3CCCC3)cc2)no1,23.6%
19,CCCOC(=O)c1[nH]c2c(c1C)C(=O)CC(c1ccc(OC)c(OC)c1)C2 (stereo not shown),-4.07%
20,CN(C(=O)CN1CCN(c2ccc([N+](=O)[O-])cn2)CC1)c1ccccc1,-49.1%
21,O=C(Nc1ccnn1C1CCN(Cc2ccc3nonc3c2)CC1)c1cccc(F)c1,-37.4%
22,Cc1c(Cl)c([N+](=O)[O-])nn1CCCC(=O)Nc1ccc(Cl)cc1Cl,-45.1%

row,Compound,"hERG current change (%, negative = inhibition) at 10uM"
1,CCOCCCNC(C(=O)Nc1ccc(OC)c(Cl)c1)c1ccccc1 (stereo not shown),-35.1%
2,O=C(CCSc1nnc(-c2ccncc2)o1)Nc1ccccc1Cl,-10.9%
3,O=C(CCCNC(=O)/C(=C/c1ccc(Br)cc1)NC(=O)c1ccccc1)OCc1ccccc1,-38.8%
4,CC(=O)c1cccc(NC(=O)C2CCN(C(=O)c3ccc([N+](=O)[O-])cc3)CC2)c1,-69.6%
5,CC1CCCCC1NC(=O)CN1CCC(NC(=O)c2ccc([N+](=O)[O-])cc2)CC1 (stereo not shown),2.55%
6,CN1C(=O)N(C)c2ccc(Br)c3cccc1c23,23.5%
7,COc1ccc(CNC(=O)CCn2ccc3cc(S(=O)(=O)N4CCCC4)ccc32)cc1,-12.4%
8,COc1ccc(CC(=O)Nc2ccc(-c3ccc4nnc(C)n4n3)cc2)cc1OC,2.72%
9,CN(C)CCN(Cc1ccco1)C(=O)c1cc2c(Cl)nc3ccccc3c2s1,-70.1%
10,CC(C)C1OC2(C)OC(=N)C1(C#N)C(C#N)(C#N)C2c1ccccc1 (stereo not shown),2.05%
11,CCn1cc(C(=O)NCc2cccs2)c(=O)c2cc(S(=O)(=O)N3CCOCC3)ccc21,-20.3%
12,CC(C)N1C(=O)CC(Nc2ccc(N3CCOCC3)cc2)C1=O (stereo not shown),2.64%
13,Nc1ccc(Cl)c(S(=O)(=O)Nc2ccc(Cl)cc2)c1,17.3%
14,COc1cccc(SCc2noc(C(=O)NCC3CCCO3)c2C(=O)O)c1 (stereo not shown),11.9%
15,O=C(N=C1SC2CS(=O)(=O)CC2N1c1ccc(Cl)cc1Cl)C1CC1 (stereo not shown),-7.48%
16,Cc1ccc(S(=O)(=O)N(C)C)cc1NC(=S)N(CCC#N)Cc1cccnc1,-10.3%
17,COC(=O)c1ccc2nc(C)c(C)nc2c1,15.8%
18,Cc1ccc2nc(C3CCN(C(=O)NCc4ccccc4)CC3)[nH]c2c1,-30%
19,CCOC(=O)c1[nH]c2ccc(Br)cc2c1NC(=O)CCN1CCOCC1,2.43%
20,CSc1nc2sc3c(c2c(=O)[nH]1)CC(C)(C)OC3,13.8%
21,O=C(Nc1cc(C(=O)N2CCCC2)ccc1N1CCCC1)c1ccccc1,-75.6%
22,Cc1ccc(N/N=C(\C#N)C(=N)N2CCCCC2)cc1,-47.7%

row,Compound,"hERG current change (%, negative = inhibition) at 10uM"
1,CC1CN(C(=O)c2cccc(COc3ccccc3Cl)c2)CC(C)O1 (stereo not shown),-49.3%
2,CCCc1cc(NCCCN(C)C)n2c(nc3ccccc32)c1C#N,0.382%
3,C=CCOC(=O)C1=C[C@@H](c2coc3ccccc3c2=O)C[C@@H](OCc2ccc(CO)cc2)O1,-40.9%
4,O=C(NC1CCCCCC1)C1CCN(S(=O)(=O)c2cnc[nH]2)CC1,8.78%
5,CN1CCN(c2ccc([N+](=O)[O-])c(NCC3CCCO3)c2)CC1.Cl (stereo not shown),-41.4%
6,CN(C)CCN(C(=O)c1ccc2c(c1)OCCO2)c1nc2c(Cl)cccc2s1.Cl,-59.3%
7,COc1ccc(N2CCN(C(=O)c3cc(=O)c4cc(Cl)ccc4o3)CC2)cc1,-76.3%
8,O=C(NC1(c2ccccc2)CC1)C1CCC(=O)N(Cc2ccc(Cl)cc2)C1 (stereo not shown),-24.1%
9,OCC1(Cc2cccc(Cl)c2)CCCN(Cc2cnn(-c3ccccc3)c2)C1 (stereo not shown),-54.7%
10,Cc1nnc2c(N3CCN(C(=O)c4ccco4)CC3)nc3ccccc3n12,-33.1%
11,O=C(Cc1c[nH]c2ccccc12)NCc1ccc2c(c1)OCO2,19.4%
12,Cn1c(=O)[nH]c(=O)c2c1nc(Br)n2Cc1cccc(Br)c1,15.1%
13,O=C(CSc1nc(=O)n(CCN2CCOCC2)c2c1CCCC2)Nc1ccc([N+](=O)[O-])cc1,-67.6%
14,COc1ccc(F)cc1C(=O)C1CCCN(Cc2c(C)n(C)n(-c3ccccc3)c2=O)C1 (stereo not shown),-11.5%
15,O=CN1CCCN(Cc2nc(Cc3ccccc3F)no2)CC1,16.1%
16,COCCn1c(SCC(=O)Nc2ccc(Cl)cn2)nnc1-c1ccncc1,-54.2%
17,CCO[C@H]1OC(C(=O)Nc2ccccc2)=C[C@@H](c2coc3ccccc3c2=O)[C@@H]1CCCO,-28.5%
18,Cc1cc(N2CCN(C)CC2)nc2ccc(NC(=O)c3ccc4c(c3)OCO4)cc12,-62.2%
19,CN(C(=O)COC(=O)c1ccc2c(=O)n3c(nc2c1)CCC3)C1CCS(=O)(=O)C1 (stereo not shown),10.5%
